Rows were chosen to be rich in hits. Some 3.4% of all compounds tested hit in one or more screens of this group.
TEAD-YAP inh – TEAD-YAP interaction inhibition. HEK-TIYL cells, TEAD-Gal4/YAP UAS-luciferase luminescence. AID 1259422. 640,000 compounds, 1.4% hits. inhibition, % at 9.12 µM; in the data active = inhibition above about 32%;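 note: 0% = median of test compound wells and 100% = reference inhibitor wells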
MITF primary – blocks human microphthalmia-associated transcription factor. O75030. AlphaScreen MITF homodimerization, bead proximity signal. inhibition, % at 2.6 µM. 650,000 compounds, 0.91% hits. AID 1259374; in the data active = inhibition above about 50%;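 note: 0% = vehicle wells with protein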
GPR151 ag – activators of human GPR151. PathHunter beta-arrestin GPR151 cells, luminescence. activation, % at 11.2 µM. 650,000 compounds, 1% hits. AID 1508602; in the data active = activation above about 4.9%;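 note: 0% = median of compound wells and 100% = cells with positive control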
Target sequence (Q8TDV0 whole entry, looked up): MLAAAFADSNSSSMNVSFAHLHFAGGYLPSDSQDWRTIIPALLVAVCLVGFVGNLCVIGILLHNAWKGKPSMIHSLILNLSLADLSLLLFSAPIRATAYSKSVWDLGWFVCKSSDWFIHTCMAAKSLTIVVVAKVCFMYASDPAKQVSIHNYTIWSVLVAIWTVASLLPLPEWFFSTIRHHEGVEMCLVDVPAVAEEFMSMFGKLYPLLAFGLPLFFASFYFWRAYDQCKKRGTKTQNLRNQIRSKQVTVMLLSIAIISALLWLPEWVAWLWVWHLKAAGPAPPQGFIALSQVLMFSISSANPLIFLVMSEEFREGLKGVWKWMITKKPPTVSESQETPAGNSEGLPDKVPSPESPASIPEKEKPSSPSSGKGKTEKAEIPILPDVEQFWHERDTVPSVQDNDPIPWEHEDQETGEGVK
FBW7 act – activators of human E3 ligase FBW7 | Q969H0 | AlphaScreen FBW7–phospho-cyclin E peptide binding, activator screen | normalized activity (activation), % at 26.1 µM | 650,000 compounds, 0.13% hits; in the data active = normalized activity above about 1.9%;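 note: purified mutant Fbw7 with reduced substrate affinity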
MITF confirm – human MITF inhibition, confirmation; 4,700 compounds, 16% hits; AID 1259372; shares compounds with MITF primary; AlphaScreen MITF homodimerization, biotin/His-MITF beads; inhibition, % at 2.6 µM;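 active = inhibition above a cutoff derived from the DMSO control wells, cut at about 28% in these data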;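 note: 0% = MITF dimer wells with DMSO only; inhibitors lower the bead chemiluminescence by keeping MITF from dimerizing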
AS interf DR – counter-screen: compounds optically interfering with AlphaScreen; shares compounds with MITF primary; IC50, µM; AlphaScreen optical interference counterscreen, cell-free; 480 compounds, 6% hits; call rule not given here
AS interf ctr – counter-screen: compounds optically interfering with AlphaScreen. shares compounds with MITF primary. LysRS AlphaScreen counterscreen, signal interference, triplicate. inhibition, % at 2.6 µM. 4,700 compounds, 7.6% hits. AID 1259376;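 active = inhibition above a cutoff derived from the DMSO control wells, cut at about 30% in these data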
Starred values were filed as active, the others as inactive; / = no result given; ! = not confirmed by another sample.

SMILES	TEAD-YAP inh	MITF primary	GPR151 ag	FBW7 act	MITF confirm	AS interf ctr	others
COc1ccc(CN2CCN(Cc3ccccc3Cl)CC2)c(OC)c1	0.0	79.8*	0.7	0.0	4.7	18.0
O=C(NCc1ccccc1)c1cc(F)c(F)c(F)c1F	20.9	1.9	1.4	0.2	/	/
O=C(Nc1ccc(Cl)cc1)c1cnn(-c2ccc(F)cc2)c1C1CCNCC1	-4.8	15.4	-0.3	1.6	/	/
CCOC(=O)c1c(-c2ccc(C)cc2)csc1NC(=O)CN1CCOCC1	6.2	4.0	0.5	0.1	/	/
CCCN(c1ccc(OCC)cc1)c1ncnc2nc[nH]c12	17.6	9.2	-1.4	0.7	/	/
CN(C)CCNc1nc(C2COc3ccccc3O2)nc2ccc(-c3cn[nH]c3)cc12 (stereo not given)	-8.7	51.8*!	-2.4	0.6	63.6*	-12.5	AS interf DR=>6.48
CC(C)CN(CC(C)C)C(=S)NC1CCCCC1	5.5	68.8*	-0.3	0.0	7.9	7.6
Oc1ccc(/C=N/Nc2ncc(C(F)(F)F)cc2Cl)c(O)c1O	7.1	65.7*	2.0	-1.2	/	/
O=C1N[C@@H](CC2CCCCC2)C(=O)N2CCN(C(=O)Nc3ccccc3)C[C@H]12	7.3	77.0*	-1.3	-0.2	70.3*	-10.4	AS interf DR=>6.48
O=C(N/N=C/c1ccc(Br)cc1)c1cc(O)c(O)c(O)c1	2.4	14.0	-0.8	0.2	/	/
CCOC(=O)c1cnc2n[nH]c(C)c2c1NCc1ccc(OC)cc1	1.2	13.5	4.2	0.2	/	/
O=C(CC(NCc1ccccc1)C(=O)O)Nc1cccc(C(F)(F)F)c1 (stereo not given)	-4.2	89.2*	3.7	0.2	8.1	8.4
Cc1[nH]c(=O)[nH]c1C(=O)CCCCC(=O)OCC(=O)Nc1ccccn1	-2.8	115.6*	0.0	-0.7	118.2*	97.4*
Cc1nn(C)c(C)c1-c1nc(NCCN2CCOCC2)c2ncn(-c3ccccc3)c2n1	20.8	18.1	-0.4	0.0	/	/
CCCN1CCC(N2CCN(S(=O)(=O)c3ccccc3[N+](=O)[O-])CC2)CC1	2.7	84.4*	-1.6	-0.4	12.0	12.0
CCOC(=O)c1ccoc1CN1CCN(C/C=C/c2ccccc2)CC1	-4.9	78.6*	-0.8	-0.2	15.7	-1.2
COc1ccc(C(OCC(O)CNCCN(C)C)c2ccc(OC)cc2)cc1 (stereo not given)	-2.2	66.7*	-1.1	0.7	10.9	10.4
Cc1cc(Cl)ccc1N(CC(=O)NCC1CCCO1)S(=O)(=O)c1ccccc1 (stereo not given)	14.4	72.6*	-1.5	0.6	4.2	9.2
COc1ccccc1COCC(O)CNCCCN(C)C (stereo not given)	4.5	56.1*	0.2	-0.4	-9.1	-6.0
O=C(O)c1cccc(-c2cnn3c(N4CCC[C@H]4CO)ccnc23)c1	100.8*	18.4	-5.6	-0.2	/	/
O=C(Oc1cccc(NC(=O)c2ccco2)c1)c1cccc(S(=O)(=O)N2CCOCC2)c1	-12.2	18.0	-3.3	0.6	/	/
O=C(C1CCC(CNc2c(N3CCCCC3)c(=O)c2=O)CC1)N1CCCCCC1 (stereo not given)	-12.2	14.3	-2.1	0.2	/	/
CC(=O)OCC(=O)Nc1ccc(I)cc1	19.0	9.1	-1.5	0.2	/	/
Nc1ccc2c(c1)C1c3ccccc3C2c2ccccc21	12.7	0.4	0.5	-0.4	/	/
OCCN1CCN(Cc2ccc(O)cc2)CC1	-3.1	86.3*	0.1	-0.1	4.4	11.4
SMILES	TEAD-YAP inh	MITF primary	GPR151 ag	FBW7 act	MITF confirm	AS interf ctr	others
COCCNC(=O)C(=O)NCc1ccco1	1.0	4.0	-1.5	-0.1	/	/
Cc1sc2ncnc(N(C)CCc3ccccn3)c2c1C	1.9	73.0*	0.1	-0.2	4.3	1.7
COc1ccc(NC(=O)/C(C#N)=C/c2ccc(-c3ccccc3C(=O)O)o2)cc1	-4.8	-8.7	-0.7	0.0	/	/
COc1c(O)ccc(/C=N/NC(=O)COc2ccccc2C)c1[N+](=O)[O-]	-8.0	-4.8	2.9	0.0	/	/
CCOc1ccc(NC(=O)CSc2nc3ccsc3c(=O)n2Cc2ccc(OC)cc2)cc1	-0.7	-7.8	-0.4	0.0	/	/
COc1ccc(OC)c(CN2CCN(C/C=C/c3ccccc3)CC2)c1	5.1	80.5*	3.4	0.0	4.1	17.9
COc1ccc(OC)c(/C=C2/NC(=O)N(Cc3ccc(Br)cc3)C2=O)c1	2.6	-4.3	2.0	0.1	/	/
CC(Oc1ccccc1)C(=O)Nc1ccccc1Br (stereo not given)	-6.1	-13.3	-0.3	0.0	/	/
NC(=O)c1ccc(NC(=O)COc2ccc(-c3ccccc3)cc2)cc1	5.6	-4.8	-0.7	-0.3	/	/
CN1CCN(CCCCOc2ccc(C(=O)c3ccccc3)cc2)CC1	2.0	74.8*	-0.7	-0.1	-0.9	8.0
Cc1cccc(N=c2c([N+](=O)[O-])nn(-c3ccc(Cl)cc3)n2O)c1	10.2	78.0*	-1.2	-0.4	8.5	9.5
Cc1cc(=O)n(C)c(=O)n1CCCCCN1CCCCC1	-4.6	31.5	-0.8	0.0	/	/
COCCCNCCCCOc1ccc(OCc2ccccc2)cc1	-26.5	52.9*	0.4	-0.1	3.4	23.1
CCN1CCN(CCCOc2ccc(CCC(C)=O)cc2)CC1	-0.9	56.3*	2.2	-0.1	13.1	16.4
Cc1nc(C)n(-c2ccc(Nc3nccc(-c4ccccc4-c4ccccc4)n3)cc2)n1	-6.8	23.6	-1.1	0.1	/	/
CCOc1c(O)ccc(/C=C2\C(=O)Nc3ccc(Br)cc32)c1[N+](=O)[O-]	-1.0	64.6*	-0.3	0.1	1.8	22.7
O=C(CS(=O)(=O)c1ccc(C(F)(F)F)cc1[N+](=O)[O-])OCC(F)(F)C(F)F	1.9	1.5	0.0	-0.1	/	/
CS(=O)(=O)N(CC(=O)N1CCN(c2ccccc2F)CC1)c1cccc2ccccc12	19.8	-1.5	-0.1	0.0	/	/
COc1cc(-c2cc(N)n(S(=O)(=O)c3ccc([N+](=O)[O-])cc3)n2)cc(OC)c1OC	15.3	11.2	-0.2	-0.1	/	/
O=C(N/N=C/c1ccc(N2CCOCC2)o1)c1ccccc1	-32.0	15.5	0.1	0.1	/	/
COc1ccc(-c2cc(-c3ccccc3)nc(SC3CC(=O)N(c4ccc(C)cc4)C3=O)c2C#N)cc1 (stereo not given)	8.9	8.0	-1.1	0.0	/	/
C=CCc1ccc(OCCCCN2CCNCC2)c(OC)c1	-11.1	66.6*	2.5	-0.1	6.2	1.1
Fc1ccccc1C1CCN(Cc2nnnn2C2CCCC2)CC1	5.5	32.9	-0.5	0.0	/	/
CCc1ccc(-c2cc(C(=O)Nc3cc(C(=O)OC)cc(C(=O)OC)c3)c3ccccc3n2)cc1	4.4	52.7*	-0.7	0.1	3.4	10.1
COc1ccc(Cl)cc1NC(=O)c1cc(S(=O)(=O)N2CCCCC2)ccc1F	6.9	-3.0	1.5	-0.1	/	/
